The list is not random: actives were taken first. Their share in the collection is about 6.7%.
T cruzi growth-1 = blocks T. cruzi growth in NIH3T3 culture | T. cruzi beta-gal in NIH3T3, GalScreen luminescence, 90 h | inhibition, % at 8.34 µM | 77,000 compounds, 5.9% hits | AID 624255;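 active means mean inhibition above about 93%, with at least 55% of replicates each passing it, limit read from the data, passing the limit was not always enough; inconclusive means only one of those two conditions holds; inactive means neither condition holds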
Pf Dd2 inh = inhibitors of Plasmodium falciparum Dd2 growth | P. falciparum Dd2 growth, SYBR Green, 72 h; active compounds read low | activity change, % at 10 µM | 94,000 compounds, 2.3% hits | AID 1159554; in the data active means activity change below about -80%; inconclusive means no clear call, values can overlap the other calls
C diff growth = inhibitors of Clostridium difficile growth | growth activity, negative = inhibition, % at 16 µg/mL (by protocol) | Clostridium difficile clinical isolate growth, OD600, 24 h; active compounds read low | AID 1259249 | 86,000 compounds, 0.25% hits;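 active means mean growth activity at or below -80% and every replicate also at or below -80%; inconclusive means mean at or below -80% but some replicate above -80%; inactive means mean growth activity above -80%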
T cruzi growth-2 = inhibitors of T. cruzi proliferation; T. cruzi beta-gal in NIH3T3, GalScreen luminescence, 90 h; AID 651739; inhibition, % at 8.35 µM; 5,600 compounds, 72% hits; shares compounds with T cruzi growth-1;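 active means mean replicate inhibition above about 95% and at least 55% of replicates individually reaching it, limit read from the data; inconclusive means only one of the two criteria is met; inactive means neither criterion is met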
T cruzi growth-3 = blocks T. cruzi growth in NIH3T3 host cells. T. cruzi beta-gal in NIH3T3, GalScreen luminescence, 90 h. shares compounds with T cruzi growth-1. 5,600 compounds, 21% hits. inhibition, % at 2.09 µM;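 active means mean inhibition above about 95%, with at least 55% of replicates also reaching it, limit read from the data; inconclusive means meets just one of the two conditions; inactive means meets neither condition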
NIH3T3 tox = cytotoxicity in mouse NIH/3T3 fibroblasts. shares compounds with T cruzi growth-1. NIH/3T3 viability, CellTiter-Glo ATP luminescence, 90 h. cytotoxicity (signal decrease), % at 8.35 µM. 5,600 compounds, 14% hits. AID 651742;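 active means mean signal decrease across replicates above about 35% based on untreated-well scatter, with enough replicates individually passing, limit read from the data; inconclusive means no rule stated though some were filed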
3T3 cytotox 2 = cytotoxicity in mouse NIH/3T3 fibroblasts; shares compounds with T cruzi growth-1; NIH/3T3 viability, CellTiter-Glo ATP luminescence, 90 h; inhibition, % at 24.9 µM; 5,600 compounds, 56% hits; AID 651744;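 active means mean loss of cell viability signal at or above a set limit, and enough replicates individually reaching it; inconclusive means meets only the mean limit or only the replicate share; inactive means meets neither condition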
Each line names hits and unclear results; the compound was inactive in the other large screens (follow-up assays come after a bar, where shown).

C[C@@H]1CCCCO[C@@H](CN(C)Cc2ccc3c(c2)OCO3)[C@H](C)CN([C@H](C)CO)C(=O)c2cc(NS(=O)(=O)c3ccc(F)cc3)ccc2O1	none (no result: C diff growth)
Cc1noc(C)c1S(=O)(=O)Nc1cccc2c1O[C@H](CN(C)C(=O)Nc1ccc(C(F)(F)F)cc1)[C@H](C)CN([C@H](C)CO)C2=O	none
CCC(=O)N(C)C[C@H]1Oc2cc(-c3ccc(F)cc3)ccc2S(=O)(=O)N([C@@H](C)CO)C[C@@H]1C	none
CO[C@H]1CN(C)C(=O)c2cc(NC(=O)NC(C)C)ccc2OC[C@@H](C)N(Cc2cncnc2)C[C@@H]1C	none
CN(C)C(=O)c1cccc(-c2ccc3c(c2)[C@H]2[C@H](CCN2C(=O)C2CCOCC2)[C@H](CO)N3)c1	none
C[C@H](CO)N1C[C@H](C)[C@H](CN(C)C)Oc2cc(C#CCC3CCCC3)ccc2S1(=O)=O	none
N#Cc1cccc(-c2ccc3c(c2)[C@@H]2[C@@H](CCN2C(=O)c2ccncc2)[C@H](CO)N3)c1	none
COc1ccccc1S(=O)(=O)N(C)C[C@H]1Oc2cc(/C=C/c3ccccc3)ccc2S(=O)(=O)N([C@H](C)CO)C[C@H]1C	T cruzi growth-1 122.3 | T cruzi growth-2 102.1 | T cruzi growth-3 104.3 | NIH3T3 tox 43.0 | 3T3 cytotox 2 51.2
C[C@@H]1CN([C@@H](C)CO)C(=O)c2ccccc2-c2ccccc2CO[C@@H]1CN(C)S(=O)(=O)c1cccs1	T cruzi growth-1 115.1 | T cruzi growth-2 inactive | T cruzi growth-3 inactive | NIH3T3 tox inactive | 3T3 cytotox 2 inconclusive
COc1ccc(S(=O)(=O)Nc2ccc3c(c2)C(=O)N([C@H](C)CO)C[C@H](C)[C@@H](CN(C)S(=O)(=O)c2cccs2)OCCCC[C@H](C)O3)cc1	none
CCc1csc(N2[C@@H](C#N)[C@H](c3ccc(-c4ccc(F)cc4)cc3)[C@@H]2CO)n1	T cruzi growth-1 105 | T cruzi growth-2 102 | T cruzi growth-3 inactive | NIH3T3 tox inactive | 3T3 cytotox 2 inactive
C/C=C/c1ccc([C@H]2[C@@H](C#N)N(c3ncc(CC)s3)[C@@H]2CO)cc1	T cruzi growth-1 99 | T cruzi growth-2 102 | T cruzi growth-3 inactive | NIH3T3 tox inactive | 3T3 cytotox 2 inactive
C[C@@H]1CN([C@@H](C)CO)S(=O)(=O)c2ccc(-c3ccncc3)cc2O[C@H]1CN(C)Cc1cncnc1	T cruzi growth-1 108 | T cruzi growth-2 104 | T cruzi growth-3 104 | NIH3T3 tox inactive | 3T3 cytotox 2 45
C[C@@H]1CN([C@H](C)CO)C(=O)c2cc(NC(=O)CCC(F)(F)F)ccc2O[C@H]1CN(C)C(=O)Nc1ccc(F)cc1	none
C[C@H](CO)N1C[C@H](C)[C@@H](CN(C)C)OCCCC[C@H](C)Oc2ccc(NC(=O)c3ccncc3)cc2C1=O	none (no result: Pf Dd2 inh)
COc1ccc(-c2ccc([C@H]3[C@@H](CO)N4CCCCN(S(=O)(=O)c5cccs5)C[C@H]34)cc2)cc1	T cruzi growth-1 105 | T cruzi growth-2 106 | T cruzi growth-3 inactive | NIH3T3 tox inactive | 3T3 cytotox 2 105
Cc1noc(C)c1S(=O)(=O)N(C)C[C@H]1OCCCC[C@H](C)Oc2ccc(NC(=O)Nc3ccccc3)cc2C(=O)N([C@H](C)CO)C[C@@H]1C	none (no result: T cruzi growth-1)
O=C(C1CCCC1)N1C[C@@H]2[C@H](c3ccccc31)[C@H](CO)N2C(=O)c1ccccc1F	none
COc1ccc(C#Cc2ccc3c(c2)O[C@@H](CN(C)C)[C@@H](C)CN([C@@H](C)CO)S3(=O)=O)cc1	none
C[C@@H](NC(=O)[C@H]1[C@H](CO)[C@H]2Cn3c(cccc3=O)[C@@H]1N2Cc1ccccc1)c1ccccc1	T cruzi growth-1 100.9 | T cruzi growth-2 inactive | T cruzi growth-3 inactive | NIH3T3 tox inactive | 3T3 cytotox 2 inactive
CNC[C@H]1Oc2cc(C#Cc3cccc(F)c3)ccc2S(=O)(=O)N([C@@H](C)CO)C[C@@H]1C	none
CC(C)NC(=O)Nc1ccc2c(c1)C(=O)N([C@H](C)CO)C[C@H](C)[C@H](CN(C)Cc1ccc(Cl)c(Cl)c1)OCCCC[C@@H](C)O2	none (no result: T cruzi growth-1, Pf Dd2 inh)
O=C(NC1CCCC1)[C@@H]1[C@@H](CO)[C@@H]2Cn3c(ccc(-c4ccccc4F)c3=O)[C@H]1N2C(=O)CC1CC1	none (no result: Pf Dd2 inh)
C[C@H]1CN([C@@H](C)CO)S(=O)(=O)c2ccc(-c3cccnc3)cc2O[C@@H]1CN(C)CC1CC1	none
CCCC(=O)Nc1ccc2c(c1)OC[C@H](C)N(C(=O)c1cnccn1)C[C@H](C)[C@H](OC)CN(C)C2=O	none (no result: C diff growth)
CC(C)CC#Cc1ccc2c(c1)O[C@@H](CN(C)Cc1ccccc1F)[C@@H](C)CN([C@H](C)CO)S2(=O)=O	T cruzi growth-1 inconclusive (no result: C diff growth) | T cruzi growth-2 97 | T cruzi growth-3 108 | NIH3T3 tox inactive | 3T3 cytotox 2 105
O=C(NC[C@H]1[C@H](c2ccccc2)[C@H](CO)N1Cc1ccccn1)C1CCCC1	T cruzi growth-1 97 | T cruzi growth-2 inactive | T cruzi growth-3 inactive | NIH3T3 tox inactive | 3T3 cytotox 2 inactive
C[C@H](CO)N1C[C@H](C)[C@H](CN(C)S(=O)(=O)c2ccccc2F)Oc2cc(-c3ccccc3)ccc2S1(=O)=O	T cruzi growth-1 120 | T cruzi growth-2 100 | T cruzi growth-3 inactive | NIH3T3 tox inconclusive | 3T3 cytotox 2 45
CCC(=O)Nc1ccc2c(c1)C(=O)N(C)C[C@@H](OC)[C@@H](C)CN(C(=O)c1cccnc1)[C@H](C)CO2	none
O=C(C[C@H]1CC[C@@H]2[C@H](COC[C@@H](O)CN2S(=O)(=O)c2cccc(F)c2)O1)Nc1ccc(-c2ccccc2)cc1	T cruzi growth-1 96 | T cruzi growth-2 103 | T cruzi growth-3 inactive | NIH3T3 tox 50 | 3T3 cytotox 2 101
CN1c2ccc(-c3cccc(C#N)c3)cc2[C@@H]2[C@@H](CCN2C(=O)Nc2cc(F)ccc2F)[C@@H]1CO	T cruzi growth-1 inconclusive | T cruzi growth-2 99.6 | T cruzi growth-3 inactive | NIH3T3 tox inactive | 3T3 cytotox 2 inactive
C[C@@H]1CN([C@@H](C)CO)C(=O)Cc2cc(N(C)C)ccc2O[C@H]1CN(C)Cc1ccc(C(=O)Nc2ccccc2N)cc1	T cruzi growth-1 95.6 | T cruzi growth-2 106.0 | T cruzi growth-3 inconclusive | NIH3T3 tox 41.2 | 3T3 cytotox 2 82.1

Assay outcomes from PubChem.
